Assay results from the supplement of paper PMC10515830.
Where a name gives a salt, the structure may show the parent alone.

Assays:
Conditions in all cases: 10 µM; exposure time 6 h
[1] = test system: Danio rerio larvae (5 dpf); experiment: difference in excitability vs DMSO (percentage points); higher = more excitable than DMSO
Outline: (§1)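 Wild-type 5 dpf zebrafish larvae in 96-well plates were given 100 µL egg water containing library compound at 10 µM final for 6 h. After 3 h of exposure, plates at 28.5 ℃ were photographed every 6 s during a 3-h programme of moving lines and 100 ms, 400Hz tones. Z-LaP Tracker (a DeepLabCut model) quantified each behaviour, averaged over 48 larvae per compound. Values are the compound mean minus the DMSO-vehicle control, in percentage points.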

[2] = test system: Danio rerio larvae (5 dpf); experiment: difference in startle response vs DMSO (percentage points); higher = stronger startle than DMSO
Outline: as §1

[3] = test system: Danio rerio larvae (5 dpf); experiment: difference in activity during first hour vs DMSO (percentage points); higher = more activity than DMSO
Outline: as §1

[4] = test system: Danio rerio larvae (5 dpf); experiment: difference in habituation to acoustic stimuli vs DMSO (percentage points); higher = more habituation than DMSO
Outline: as §1

[5] = test system: Danio rerio larvae (5 dpf); experiment: difference in combined optomotor response to red, green and blue moving lines vs DMSO (percentage points); higher = stronger optomotor response than DMSO
Outline: as §1

SMILES	difference in excitability [1]	difference in startle response [2]	difference in activity during first hour [3]	difference in habituation to acoustic stimuli [4]	difference [5]
CC(C(=O)O)c1cccc(Oc2ccccc2)c1 (stereo not given) [Fenoprofen (calcium salt hydrate)]	5.22	0.479	-0.54	-2.86	-2.31
C[C@@H]1O[C@@H]1P(=O)(O)O [Fosfomycin Trometamol]	3.54	-4.33	-4.99	-4.72	-4.51
Cc1cn[nH]c1 [Fomepizole]	-1.56	-0.451	3.73	2.38	-2.44
Nc1nc(=O)c2nc(CNc3ccc(C(=O)N[C@@H](CCC(=O)O)C(=O)O)cc3)cnc2[nH]1 [Folic Acid]	7.04	-0.204	15.5	2.6	6.5
CCc1c(Cl)c(O)c(Cl)c(O)c1C(=O)O[C@H]1[C@H](O)[C@H](OC)[C@H](OCC2=CC=CC[C@H](O)C(C)=C[C@H](CC)[C@@H](O[C@@H]3OC(C)(C)C(OC(=O)C(C)C)[C@H](O)[C@@H]3O)C(C)=CC(C)=CC[C@@H]([C@@H](C)O)OC2=O)O[C@@H]1C (stereo not given in full) [Fidaxomycin]	1.12	8.11	12.6	4.21	4.75
CCCSc1ccc2[nH]c(NC(=O)OC)nc2c1 [Albendazole]	17.3	4.02	4.4	0.0113	3
O=C(O)c1cc(-c2ccc(F)cc2F)ccc1O [Diflunisal]	1.22	5.89	15.2	-3.92	6.8
CC(C)(C)c1cc(C(C)(C)C)c(NC(=O)c2c[nH]c3ccccc3c2=O)cc1O [Ivacaftor]	2	-4.58	-10	-2.59	5.49
COc1cc(C)c(/C=C/C(C)=C/C=C/C(C)=C/C(=O)O)c(C)c1C [Acitretin]	6.34	-12.5	50.6	-15.4	-20.9
O=C1NC(c2ccccc2)(c2ccccc2)C(=O)N1COP(=O)(O)O [Fosphenytoin (sodium salt)]	1.33	6.03	-3.5	3.61	0.0516
NS(=O)(=O)c1cc(C(=O)O)c(NCc2ccco2)cc1Cl [Furosemide]	6.1	-2.57	12	-0.166	8.19
C[C@@H](O)[C@H]1C(=O)N2C(C(=O)O)=C(S[C@@H]3CN[C@H](C(=O)N(C)C)C3)[C@H](C)[C@H]12 [Meropenem (hydrate)]	3.3	-1.18	0.0616	-0.499	3.61
CC[C@H](C)C[C@H](C)CCCCCCCCC(=O)N[C@H]1C[C@@H](O)[C@@H](NCCN)NC(=O)[C@@H]2[C@@H](O)CCN2C(=O)[C@H]([C@H](O)CCN)NC(=O)[C@H]([C@H](O)[C@@H](O)c2ccc(O)cc2)NC(=O)[C@@H]2C[C@@H](O)CN2C(=O)[C@H]([C@@H](C)O)NC1=O [Caspofungin (acetate)]	12.4	-1.41	-14	-0.0911	-8.06
N[C@H](C(=O)O)[C@H](O)c1ccc(O)c(O)c1 [Droxidopa]	0.975	0.64	3.89	5.02	2.12
O=C(O)CCc1nc(-c2ccccc2)c(-c2ccccc2)o1 [Oxaprozin]	17.9	-7.37	3.28	-4.84	-6.06
NCc1ccc(S(N)(=O)=O)cc1 [Mafenide]	3.79	7.01	4.01	0.954	0.998
CC(C)(CO)c1cc2cc(NC(=O)C3(c4ccc5c(c4)OC(F)(F)O5)CC3)c(F)cc2n1C[C@@H](O)CO	16.7	3.44	15.2	6.02	6.53
OCCOCCN1CCN(C2=Nc3ccccc3Sc3ccccc32)CC1 [Quetiapine (hemifumarate)]	-1.54	-3.79	16.8	-4.99	10.6
Clc1cccc(Cl)c1NC1=NCCN1 [Clonidine (hydrochloride)]	9.22	3.55	-11.7	0.121	6.82
CN(C)C(=O)C(CCN1CCC(O)(c2ccc(Cl)cc2)CC1)(c1ccccc1)c1ccccc1 [Loperamide (hydrochloride)]	20.6	4.43	29.3	-9.2	-2.52
CC(N)C12CC3CC(CC(C3)C1)C2 (stereo not given) [Rimantadine (hydrochloride)]	3.64	-0.673	-3.58	3.17	-3.34
CN/C(=N\CCSCc1nc[nH]c1C)NC#N [Cimetidine]	-1.49	2.86	11.1	4.18	8.46
C[C@](N)(Cc1ccc(O)cc1)C(=O)O [Metyrosine]	0.523	8.55	-8.67	12.3	-4.59
CO[C@H]1/C=C/O[C@@]2(C)Oc3c(C)c(O)c4c(O)c(c5c(nc6cc(C)ccn65)c4c3C2=O)NC(=O)/C(C)=C\C=C\[C@H](C)[C@H](O)[C@@H](C)[C@@H](O)[C@@H](C)[C@H](OC(C)=O)[C@@H]1C [Rifaximin]	-5.63	-5.31	13.2	0.472	0.85
CN1CCC[C@@H]1Cc1c[nH]c2ccc(CCS(=O)(=O)c3ccccc3)cc12 [Eletriptan]	0.175	-8.65	6.02	-5.47	-0.217
